Source: PubChem (several laboratories)
Most compounds without a hit are left out; they make up all but 3.2% or so of the library.
PHOSPHO1 inh – PubChem AID 1565 | 290,000 tested, 1.1% active | inhibition, % at 13.3 µM | Phosphoethanolamine/phosphocholine phosphatase (Homo sapiens), Q8TCT1 | recombinant PHOSPHO1, absorbance phosphatase assay; in the data active = inhibition above about 60%
Target sequence (Q8TCT1 whole entry, looked up): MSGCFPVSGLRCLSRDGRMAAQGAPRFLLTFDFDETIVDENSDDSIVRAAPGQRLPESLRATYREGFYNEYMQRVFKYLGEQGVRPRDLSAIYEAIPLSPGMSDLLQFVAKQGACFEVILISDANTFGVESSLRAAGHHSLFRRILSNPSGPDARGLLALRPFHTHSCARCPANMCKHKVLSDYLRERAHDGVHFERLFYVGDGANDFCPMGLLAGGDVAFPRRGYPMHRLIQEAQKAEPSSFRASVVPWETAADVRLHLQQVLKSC
CHT inh – inhibitors of human choline transporter CHT; CHT-expressing cells, membrane potential dye, choline response; stronger effect = lower value; B-score at 10 µM; 310,000 tested, 0.86% active; AID 488975, 2010;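 active = B-score over 3 SD under the library average, and starting fluorescence ratio not unusually high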;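 note: choline stimulus applied at its EC90 after an EC20 pre-addition; B-score computed on integrated fluorescence ratio after choline addition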
HDAC3 inh – HDAC3 deacetylase inhibitors, primary screen, biochemical, fluorescence, cell-free homogeneous; Histone deacetylase 3 (Homo sapiens), O15379; recombinant HDAC3, fluorogenic peptide/trypsin coupled; inhibition, % at 8.3 µM; 320,000 tested, 0.15% active; AID 2718, 2010; in the data active = inhibition above about 26%, passing the limit was not always enough
Target sequence (O15379 whole entry, looked up): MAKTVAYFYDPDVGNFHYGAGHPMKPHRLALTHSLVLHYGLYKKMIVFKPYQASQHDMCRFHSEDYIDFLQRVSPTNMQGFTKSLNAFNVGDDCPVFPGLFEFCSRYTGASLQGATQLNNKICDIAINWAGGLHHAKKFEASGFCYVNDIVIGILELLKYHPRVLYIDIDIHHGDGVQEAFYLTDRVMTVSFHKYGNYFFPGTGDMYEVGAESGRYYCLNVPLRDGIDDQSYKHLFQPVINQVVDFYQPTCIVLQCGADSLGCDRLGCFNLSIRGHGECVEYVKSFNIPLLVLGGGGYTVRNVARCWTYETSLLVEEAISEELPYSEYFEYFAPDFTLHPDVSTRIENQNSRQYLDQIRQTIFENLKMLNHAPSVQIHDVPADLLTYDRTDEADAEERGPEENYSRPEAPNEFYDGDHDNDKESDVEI
CHT PAM – CHT positive allosteric modulators, primary screen, cell-based, membrane potential dye, choline EC20 | CHT-expressing cells; stronger effect = higher value; LV-AA mutant CHT in HEK293 cells | B-score at 10 µM | 310,000 tested, 0.49% active | AID 488977, 2010;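 active = initial fluorescence not abnormally high and integrated response B-score, plate-corrected, over 3 SD above library mean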
ANO1 activ – TMEM16A chloride channel activators or potentiators, primary screen, cell-based, HTS. Anoctamin-1 (Mus musculus), Q8BHY3. HEK293 TMEM16A/YFP-H148Q/I152L, iodide quench fluorescence; stronger effect = lower value. B-score at 10 µM. 340,000 tested, 0.3% active;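 active = fluorescence-ratio B-score plate-corrected deviation score at least 3 library SD below zero, with starting fluorescence score within 5 deviations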;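 note: channel opened by trigger with iodide after compound preincubation; score built on the fluorescence ratio of max minus min over baseline; more negative score means more quench and so TMEM16A activation or potentiation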
ANO1 block – TMEM16A chloride channel inhibitors, primary screen, cell-based, HTS; HEK293 TMEM16A/YFP iodide influx fluorescence, ionomycin; Anoctamin-1 (Mus musculus), Q8BHY3; normalized B-score (activity score, 25-100; higher = stronger inhibition) at 10 µM; 310,000 tested, 1.2% active; AID 588511, 2011;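 active = ratio plate-corrected score three or more library SD toward inhibition, starting fluorescence score within five deviations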;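 note: score derived from kinetic fluorescence span divided by baseline fluorescence per well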
CHT inh conf – CHT inhibitors, confirmation, cell-based, membrane potential dye, duplicate; 2,400 tested, 70% active; CHT-expressing cells, choline membrane potential dye; LV-to-AA substituted CHT, HEK293 cells; shares compounds with CHT inh; CHT activity remaining % of control (stronger effect = lower value), % at 10 µM;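 active = choline transporter activity left, mean of duplicates at 10 µM, below buffer-only control mean minus 3 SD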;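 note: depolarization triggered by choline at its EC90 following an EC20 pre-addition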
HEK293 MPD ctr – membrane potential effects in parental HEK293, counter-screen for CHT inhibitor project, cell-based, membrane potential dye; AID 493222, 2011; shares compounds with CHT inh; choline response; active = decrease or increase beyond buffer ±3SD; membrane potential ratio readout (active if shifted either direction beyond buffer ±3SD; no single direction) at 10 µM; 2,400 tested, 4% active;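 note: parental cells lack the transporter so any hit is non-specific; ratio is peak minus trough fluorescence over baseline after EC90 choline challenge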
Each line names hits and unclear results; the compound was inactive in the other large screens (follow-up assays come after a bar, where shown).

Cc1ccc(C)c(OCC(=O)Nc2ccc(S(=O)(=O)Nc3ccccn3)cc2)c1C	CHT inh -7.2 | CHT inh conf 59% | HEK293 MPD ctr inactive
O=C(NCC1CCCCC1)c1cc(S(=O)(=O)N2CCCCC2)ccc1Cl	none (no result: PHOSPHO1 inh, CHT inh, CHT PAM, ANO1 block)
Cc1noc(C)c1CSCC(=O)Nc1ccc(OC(F)F)c(Cl)c1	none (no result: PHOSPHO1 inh)
CC(OC(=O)c1ccc2c(=O)n3c(nc2c1)CCCCC3)C(=O)Nc1ccc(F)cc1Cl (centres undefined)	none
COc1ccccc1CNC(=O)CNC(=O)Cn1cnc2ccccc2c1=O	none
CCCCC(=O)NNC(=S)NC(=O)c1ccc(C)cc1	CHT inh -9.1 | CHT inh conf 30% | HEK293 MPD ctr inactive
CCCN1CCN(CCCNC(=S)Nc2ccc3nc(N4CCN(CC)CC4)cc(C)c3c2)CC1	CHT inh -6.66 (no result: HDAC3 inh) | CHT inh conf 13.3% | HEK293 MPD ctr inactive
CCCOc1ccc(C(=O)NNC(=S)NC(=O)c2ccccc2)cc1	CHT inh -6.6, ANO1 block 100 | CHT inh conf 55% | HEK293 MPD ctr inactive
O=C(N/N=C/c1ccccn1)c1cc(-c2ccc3ccccc3c2)n[nH]1	none
Cc1ccc(CSc2nnc(C)c(=O)[nH]2)cc1	CHT inh -7.9 | CHT inh conf inactive | HEK293 MPD ctr inactive
O=C(Nc1nc2c(F)c(F)c(F)cc2s1)c1ccco1	none
Cc1cccc(OCCCn2c(CCNC(=O)C(C)C)nc3ccccc32)c1	CHT inh -5.1 | CHT inh conf inactive | HEK293 MPD ctr inactive
O=C(NCc1cn2ccsc2n1)c1cccs1	CHT inh -5.1 | CHT inh conf inactive | HEK293 MPD ctr inactive
COCCOC(=O)c1[nH]c2c(c1C)C(=O)CC(c1ccc(N(C)C)cc1)C2 (centres undefined)	none
O=C(Cc1ccccc1)N/N=C/c1ccc(-c2ccc([N+](=O)[O-])cc2)o1	none
O=C(NC(=S)Nc1ccccc1C(F)(F)F)c1ccccc1F	none
NS(=O)(=O)c1ccc(NC(=S)NCc2ccc(F)cc2)cc1	none
CC(=O)n1cc(Nc2ccc([N+](=O)[O-])cc2)c2ccccc21	none
CN(C)C1(CN=Cc2cc(Cl)cc([N+](=O)[O-])c2O)CCCCC1	CHT inh -6.3 | CHT inh conf 36% | HEK293 MPD ctr inactive
CCCOc1ccc(C(CC(=O)O)NC(=O)c2sc3ccccc3c2Cl)cc1 (centres undefined)	CHT inh -6.8 | CHT inh conf 25% | HEK293 MPD ctr inactive
COc1ccc(-c2noc(C3CCCN(C(=O)c4c(F)cccc4F)C3)n2)cc1OC (centres undefined)	none
CC(C)(C)c1cc[n+](-c2[nH]c(=O)sc2/C=N/N=C(\[O-])c2cccnc2)cc1	none
CCCN1CCN(C2CCCCC2NS(=O)(=O)c2ccc(Cl)cc2)CC1 (centres undefined)	none
O=C(COc1ccccc1)Nc1c(C(=O)N2CCC(N3CCCCC3)CC2)oc2ccccc12	CHT inh -7.48 | CHT inh conf 36.7% | HEK293 MPD ctr 3.69
CCCCNC(=O)c1onc(CSc2ccc(C(C)C)cc2)c1C(=O)O	CHT inh -8.2, ANO1 block 25 | CHT inh conf 69% | HEK293 MPD ctr inactive
Cc1ccc(NC(=O)COC(=O)CN2C(=O)COc3ccccc32)cc1	CHT inh -5 | CHT inh conf 43% | HEK293 MPD ctr inactive
O=C(NC1CCCCC1)c1ccc(S(=O)(=O)NCc2ccco2)cc1	CHT inh -5.5 | CHT inh conf inactive | HEK293 MPD ctr inactive
COc1ccc(-c2nsc(SCC(=O)Nc3ccc4c(c3)OCO4)n2)cc1	none
CC(O)c1cccc(NC(=O)CC(c2ccccc2)c2ccccc2)c1 (centres undefined)	CHT inh -7.52 | CHT inh conf 45.2% | HEK293 MPD ctr inactive
Cc1ccc(C(C(=O)NC2CCCCC2)N(C(=O)Cc2c[nH]c3ccccc23)c2ccccc2C)o1 (centres undefined)	none
CC1(C)CC(=O)/C(=C(\O)CCCN2C(=O)c3ccccc3C2=O)C(=NCC(=O)O)C1	CHT inh -5.4 | CHT inh conf inactive | HEK293 MPD ctr inactive
Cn1c(SCC(=O)N2CCN(c3ccccc3)CC2)nnc1-c1ccccc1	CHT inh -5.3 | CHT inh conf 62% | HEK293 MPD ctr inactive
Fc1ccccc1COc1ccc(Br)cc1CNCc1ccncc1	CHT inh -5.48 | CHT inh conf 70.1% | HEK293 MPD ctr inactive
O=C(Cn1c(CCCO)nc2ccccc21)Nc1ccccc1-c1ccccc1	none
CC(C)(C)c1ccc(C2=CC(c3ccccc3F)n3ncnc3N2)cc1 (centres undefined)	none (no result: PHOSPHO1 inh)
O=C(CC(=O)c1c(F)cccc1Cl)c1ccccc1O	CHT inh -5.6 (no result: PHOSPHO1 inh) | CHT inh conf 46% | HEK293 MPD ctr inactive
COc1ccc(Nc2ccc(C(F)(F)F)cc2[N+](=O)[O-])cn1	none
O=c1c2ccccc2nc(-c2ccccc2)n1Cc1ccco1	CHT inh -6 | CHT inh conf 70% | HEK293 MPD ctr inactive
CCOC(=O)C1CCN(c2c(NCCC(C)C)c(=O)c2=O)CC1	CHT inh -6.43 | CHT inh conf inactive | HEK293 MPD ctr inactive
Cc1ccccc1-c1cn(-c2ccccc2)c(=S)[nH]1	none
COc1ccc(CC(=O)Nc2cccc3ccccc23)cc1OC	none
O=C(Nc1ccc(N2CCOCC2)cc1N1CCOCC1)c1ccco1	none (no result: HDAC3 inh)
Cc1ccc2c(c1)N(CCCC(=O)NCC1COc3ccccc3O1)C(=O)CO2 (centres undefined)	CHT inh -8.9 | CHT inh conf 21% | HEK293 MPD ctr inactive
Cc1ccc(-c2cc([C@H]3[C@@H]4C=CCC[C@@]4(C)C(=O)N3Cc3ccccc3)ccc2F)cc1	none
S=C(c1ccc(-c2ccc(Cl)cc2Cl)o1)N1CCCC1	none
COCCN(CCOC)S(=O)(=O)c1ccc(C(=O)Nc2nnc(CSC)o2)cc1	none
Cc1cc(C)nc(N2CCCC(C(=O)Nc3nnc(C(C)C)s3)C2)n1 (centres undefined)	none (no result: CHT inh, HDAC3 inh, CHT PAM, ANO1 activ, ANO1 block)
COc1ccc(/C=N/Nc2ccc(C(=O)O)cc2)c(OC)c1OC	none
COC(=O)c1ccc(Cn2c(CN3CCOCC3)nc3ccccc3c2=O)o1	CHT inh -5.2 | CHT inh conf inactive | HEK293 MPD ctr inactive
CCCC(=O)Oc1ccc(N(C(=O)CCC)S(=O)(=O)c2cccs2)cc1	CHT inh -5.73, HDAC3 inh 56.2 | CHT inh conf inactive | HEK293 MPD ctr inactive
CSc1ccccc1OCc1cc(C(=O)N(C)Cc2cnccn2)no1	none
CCOC(=O)c1ccc(NC(=O)c2cc(S(=O)(=O)N3CCOCC3)cn2C)cc1	none (no result: HDAC3 inh)
